# In PubChem BioAssay (NCATS):
# Inconclusive results are not listed. A call without a number means that no potency is given here. Unmarked numbers belong to inactive results. Active and inactive are the calls of the source. Calls come from the whole dose curve; as a rule, active = well fitted curve in the direction sought with a large enough effect; inconclusive = small, poorly fitted or top-dose-only effect, or another doubt; inactive = no such curve, though single readings can be large; an effect the other way counts as inactive or inconclusive.
# Experiments:
# [1] = qHTS assay to identify small molecule inhibitors of chordoma cells - UCH-1 (AID 1259355); note: nearly all actives have a fitted effect of over 55% in size; note: potency is the fitted concentration of half-maximal effect; series mostly up to about 46 µM
# Method in brief: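 Screening used approved and investigational drugs in 15-point titration against 800 seeded cells per well. A fixed combination of auranofin with camptothecin, doxorubicin, rubitecan and topotecan followed compound addition, and growth was scored by CellTiter-Glo after 48hr.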
# [2] = qHTS assay to identify small molecule inhibitors of chordoma cells - UCH-2 (AID 1259356); note: potency is the fitted concentration of half-maximal effect
# [3] = P-glycoprotein substrates identified in KB-8-5-11 adenocarcinoma cell line, qHTS therapeutic library screen (AID 1346987); details: outcome: dose series up to 44.5 µM unless noted; note: nearly all actives have a fitted effect of over 65% in size
# Method in brief: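 In this qHTS, P-gp-rich KB-8-5-11 cells received library compounds across a concentration range. Viability was quantified by luminescence after 72 h at 37 degree C.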
# [4] = qHTS Assay for Identifying Gametocytocidal Compounds (AID 743244);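 note: actives lower the fluorescent signal which means gametocytes are killed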; details: P. falciparum 3D7 stage III-V gametocytes, alamarBlue, 72 h; max response: stronger effect = lower value
# Method in brief: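 P. falciparum 3D7 stage III–V gametocytes (20,000 cells/well) were exposed to compounds for 72 h at 37 °C, 5% CO2. AlamarBlue was then added for 24 h; decreased resorufin fluorescence (Ex 525/Em 598 nm) indicated loss of viability.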
# [5] = P-glycoprotein substrates identified in KB-3-1 adenocarcinoma cell line, qHTS therapeutic library screen (AID 1346986); details: KB-3-1 parental cells viability, CellTiter-Glo, 72 h; note: nearly all actives have a fitted effect of over 60% in size
# Method in brief: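 Viability by CellTiter-Glo after 72 h compound exposure at 37 degree C, 5% CO2. Cytotoxic call: curve class -1.1 to -2.4, maximum response >50%, AC50 < 10 uM, compared across KB-3-1 and P-gp-overexpressing KB-8-5-11.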
smiles,measurement,setting,value
CC(C)=CCC/C(C)=C/CC/C(C)=C/CC/C(C)=C/CC1=C(C)C(=O)c2ccccc2C1=O,Potency,[1],inactive
same,Potency,[2],inactive
CNCC(O)c1ccc(OC(=O)C(C)(C)C)c(OC(=O)C(C)(C)C)c1 (configuration not stated),Potency,[1],inactive
same,Potency,[2],inactive
same,Potency,[3],inactive
CC1=C(/C=C/C(C)=C/C=C/C(C)=C/C=C/C=C(C)/C=C/C=C(C)/C=C/C2=C(C)C[C@@H](O)CC2(C)C)C(C)(C)C[C@H](O)C1,Potency,[1],inactive
same,Potency,[2],inactive
Cn1c(O)c(N=NC(N)=S)c2ccccc21,Potency,[1],inactive
same,Potency,[2],inactive
CCOc1ccc(NC(=S)Nc2ccc(OCC)cc2)cc1,Potency,[1],inactive
same,Potency,[2],inactive
CN(C)C(=O)CCSC(SCCC(=O)O)c1cccc(/C=C/c2ccc3ccc(Cl)cc3n2)c1 (configuration not stated),Potency,[1],inactive
same,Potency,[2],inactive
same,Potency,[3],inactive
CN(C)CCC=C1c2ccccc2C(C)(C)c2ccccc21,Potency,[1],inactive
same,Potency,[2],inactive
CN[C@@H]1[C@H](O[C@H]2[C@H](O[C@H]3[C@H](O)[C@@H](O)[C@H](N=C(N)N)[C@@H](O)[C@@H]3N=C(N)N)O[C@@H](C)[C@]2(O)C=O)O[C@@H](CO)[C@H](O)[C@H]1O,max response,[4],14.8%
same,Potency,[1],inactive
same,Potency,[2],inactive
same,outcome,[5],inactive
same,outcome,[3],inactive [setting not given]
CN(C)c1ccc(C(=C2C=CC(=[N+](C)C)C=C2)c2c(O)c(S(=O)(=O)[O-])cc3cc(S(=O)(=O)O)ccc23)cc1,Potency,[1],14.1 µM (active)
same,Potency,[2],20.6 µM (active)
C=Cc1ccc(S(=O)(=O)O)cc1,Potency,[1],inactive
same,Potency,[2],inactive
same,Potency,[3],inactive
CC(C)(C)NC[C@H](O)COc1ccccc1C1CCCC1,Potency,[1],inactive
